PubChem BioAssay (NCI)
The panel holds about 83,000 compounds, 20% with a hit somewhere; the sample as a whole holds those more often.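 For each line, cells grew in 96-well plates with the test compound present at a single concentration for 48 hours.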 Values without a mark were called inactive. Activity calls are given as the source filed them. Rule for the calls: active = growth percent below 10; inactive = the rest.

Key:
Assay in all cases: NCI-60 one-dose screen, 48 h (100 = growth as untreated, 0 = no growth, -100 = all killed)
Settings in all cases: 10 µM unless noted
SR leukemia = test system: SR leukemia
RPMI-8226 leukemia = test system: RPMI-8226 leukemia
OVCAR-8 ovarian = test system: OVCAR-8 ovarian
OVCAR-5 ovarian = test system: OVCAR-5 ovarian
OVCAR-4 ovarian = test system: OVCAR-4 ovarian
SK-OV-3 ovarian = test system: SK-OV-3 ovarian
IGROV1 ovarian = test system: IGROV1 ovarian
OVCAR-3 ovarian = test system: OVCAR-3 ovarian
HS 578T breast = test system: HS 578T breast
NCI/ADR-RES ovarian = test system: NCI/ADR-RES ovarian
MDA-MB-435 melanoma = test system: MDA-MB-435 melanoma
SW-620 colon = test system: SW-620 colon
MCF7 breast = test system: MCF7 breast
HCT-116 colon = test system: HCT-116 colon
HCC-2998 colon = test system: HCC-2998 colon
KM12 colon = test system: KM12 colon
BT-549 breast = test system: BT-549 breast
T-47D breast = test system: T-47D breast

Row | Structure (SMILES) | growth (SR leukemia) | growth (RPMI-8226 leukemia) | growth (OVCAR-8 ovarian) | growth (OVCAR-5 ovarian) | growth (OVCAR-4 ovarian) | growth (SK-OV-3 ovarian) | growth (IGROV1 ovarian) | growth (OVCAR-3 ovarian) | growth (HS 578T breast) | growth (NCI/ADR-RES ovarian) | growth (MDA-MB-435 melanoma) | growth (SW-620 colon) | growth (MCF7 breast) | growth (HCT-116 colon) | growth (HCC-2998 colon) | growth (KM12 colon) | growth (BT-549 breast) | growth (T-47D breast) [%]
1 | N#Cc1c(Oc2ccc([N+](=O)[O-])cc2)nc2sc3cc(Cl)ccc3n2c1=N | 92.2% | 83.6% | 63.4% | 120% | 53.1% | 67.1% | 77.7% | 107% | 41.8% | 86% | 111% | 93.1% | 61.8% | 105% | 117% | 47.7% |  | 
2 | COc1ccc2cc(-c3ccc(C(=O)NN)c(C)n3)ccc2c1 | 78.4% | 101% | 102% | 91.6% | 90.8% | 95.7% | 101% | 91.9% | 99.4% | 105% | 99.9% | 107% | 90.4% | 93.7% | 99.6% | 103% | 88.9% | 
3 | COc1cc(C2CC(=O)Nc3n[nH]c(-c4ccccc4)c32)cc(OC)c1OC (stereo not drawn) | 31.8% | 90.6% | 80.1% | 91.3% | 88.4% | 85.5% | 71.4% | 36% | 74.8% | 104% | -2.19% (active) | 44.5% | 47.1% | 45.1% | 68% | 51.5% | 52.4% | 
4 | COc1ccc(OC)c(Nc2nc3nonc3nc2Nc2cccc(Br)c2)c1 | 19.6% | 2.67% (active) | 10.5% | 9% (active) | 12.1% | 3.28% (active) | 46.1% | 10.1% | 7.84% (active) | 9.06% (active) | 14.9% | 11.7% | 5.95% (active) | 10.9% | 25% | 7.96% (active) |  | 
5 | O=C(Oc1ccc([N+](=O)[O-])cc1)c1ccc(CBr)cc1 | 74.7% | 81.6% | 96.2% | 103% | 111% | 147% | 90.7% | 114% | 96.7% | 99.3% | 98.8% | 94.9% | 75.1% | 87.8% | 103% | 103% | 105% | 
6 | O=C(/C=C/C12c3ccccc3C(c3ccccc31)C1C(=O)N(c3ccccc3)C(=O)C12)c1ccccc1 (stereo not drawn) | 14.2% | 1% (active) | 27.4% | -12.7% (active) | 34.1% |  | -24.5% (active) | -61.9% (active) | 20.7% | 14.2% | -1.64% (active) | 1.65% (active) | 14.7% | -57.7% (active) | -65% (active) | -41.3% (active) | -2.69% (active) | 40.7
7 | Cc1nc(Nc2ccccn2)sc1C(=O)/C=C/c1ccc(Br)cc1 | 16.9% | 42.5% | 78.2% | 95.2% | 81.9% |  | 77.7% | 48.4% | 77.9% | 57.7% | 14.6% | 45.7% | 8.46% (active) | 72.6% | 103% | 24.2% | 83.3% | 45.7
8 | COc1ccccc1C(=O)NC(=S)Nc1ccc(-c2nc3ccccc3[nH]2)cc1 | 13.6% | 57.1% | 53.1% | 90.5% | -60.7% (active) |  | 69% | -36% (active) | 36.5% | 38.7% | 50.3% | 43.5% | 21.3% | 13.8% | 85.9% | 53.2% | 32.3% | 80.3
9 | O=C(NC(=S)Nc1ccc(-c2nc3ccccc3[nH]2)cc1)c1ccc2ccccc2c1 | 5.49% (active) | -6.21% (active) | 28.8% | 56.5% | -18.7% (active) |  | 52.2% | -45.2% (active) | 11.3% | 28.8% | 22.6% | 34.2% | 36.4% | 3.95% (active) | 66.2% | 31.3% | 4.76% (active) | 18.5
10 | Nc1c(C(=O)c2ccccc2)nnc2ncnn12 | 94.6% | 101% | 107% | 121% | 116% | 98% | 106% | 105% | 106% | 107% | 110% | 106% | 97.2% | 105% | 97.6% | 105% |  | 
11 | O=C(Nc1cccc2[nH]c(C(F)(F)F)nc12)c1cc(Cl)ccc1Cl | 25.3% | 14.5% | 26.5% | 78.1% | 23.2% | 47.9% | 35.8% | 21.4% | 53.9% | 9.82% (active) | 33.3% | 42.4% | 16.7% | 25.7% | 33.8% | 20% |  | 
12 | CCCN1CCN(c2ccc3nc(-c4ccc5nc(-c6ccc(OCC)c(OCC)c6)[nH]c5c4)[nH]c3c2)CC1 | 20.9% | -18.9% (active) | -11% (active) | -15.2% (active) | -59.9% (active) |  | -13.2% (active) | -63.7% (active) | -37.2% (active) | 79.4% | -88.2% (active) | -65.9% (active) | -59.5% (active) | -83.4% (active) | -79.5% (active) | -54.8% (active) | -64% (active) | 10.7
13 | O=C1C2=C(CCN(Cc3ccccc3)C2)N2CCN=C2N1Cc1ccc(F)cc1F | 55.5% | 19.3% | 17.4% | 56.4% | -2.31% (active) | 27.8% | 47.5% | 26.8% | 45.8% | 20.1% | 32.3% | 40.9% | 30.1% | 23.3% | 34.3% | 44.7% | 34.6% | 
14 | COc1ccc(OC)c(Nc2nc3nonc3nc2Nc2cc(OC)ccc2OC)c1 | 79.2% | 36.1% | 47.8% | 92.3% | -27.6% (active) | 46.1% | 95.3% | 26% | 44.6% | 44.8% | 43.1% | 57.3% | 65.7% | 17.6% | 56.7% | 67.4% |  | 
15 | CC(=O)OCCc1ccccc1 | 85.3% | 93.5% | 98.7% | 91.2% | 106% | 102% | 101% | 137% | 104% | 86.3% | 104% | 105% | 103% | 94.7% | 87% | 150% | 107% | 
16 | Cc1ccc(Nc2ccc(Nc3ccc(C)cc3S(=O)(=O)O)c3c2C(=O)c2ccccc2C3=O)c(S(=O)(=O)O)c1 | 108% | 87.8% | 97.6% | 106% | 102% | 111% | 114% | 95.5% | 88.7% | 102% | 103% | 92% | 92.2% | 87% | 112% | 96.7% | 103% | 
17 | COc1ccc(NC(=O)C(=O)c2c[nH]c3ccc(F)cc23)cc1 | 81.4% | 92.7% | 99% | 106% | 102% | 89.4% | 118% | 99.8% | 104% | 96.2% | 95.5% | 99.9% | 86.3% | 79.1% | 109% | 94.5% |  | 
18 | Cc1nc(C)c(-c2nn3c(-c4cccc(F)c4)nnc3s2)s1 | 69.3% | 96.2% | 94.7% | 112% | 112% | 104% | 106% | 113% | 105% | 91.3% | 95.2% | 96.8% | 99.8% |  | 105% | 99% |  | 
